Screens as filed in PubChem.
MBNL1 CUG block – blocks human MBNL1 binding to CUG repeat RNA; Potency, µM (series often up to 57.5 µM), for inactives: at the highest dose activity change, negative = inhibition, most hits filed as inhibitors; TR-FRET MBNL1-His/biotin-(CUG)12 binding, 665/545 ratio; 0.036% of 280,000 active; AID 2675; Q9NR56; active means well fitted inhibition curve with a large enough effect in the signal ratio, with a control signal flat, not every such curve was filed as active; inconclusive means small, poorly fitted or top-dose-only effect, or effect the other way, or a change in a side signal; inactive means no such curve, though single readings can be large or run the other way; the % refers to the signal ratio; further: potency means the concentration at half of the fitted maximal effect; on the % scale 0 is the no-effect control and ±100 the full control effect
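MBNL1-His + Biotin-(CUG)12, cpd titration 92 nM–58 uM; Tb anti-His Ab 0.055 ng/ul, SA-XL665 5 nM (final); 60 min RT; ratiometric 665/545 nm, Ex 340 nm; normalized to buffer and full-complex controls.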
IL2 activator – activators of IL-2; IL-2 activation reporter assay, cell-based qHTS; stimulated with anti-CD3/CD4/CD28 beads; in transgenic mouse T cells; activation, % (series mostly up to about 46 µM); 0.065% of 360,000 active; in the data active means activation above about 50%; inconclusive means mostly about 30% to 49%; further: 0% is about no effect
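First, unstimulated transgenic mouse T cells were exposed to compound for 60 min. Next, anti-CD3/anti-CD4-coated beads with anti-CD28 were added. Finally, after 18 h at 37 degrees C, EGFP and DsRed were imaged.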
CBFb RUNX1 block – blocks binding between human CBF-beta and RUNX1; Q01196+Q13951; Potency, µM (doses to about 59.8 µM), inactives show at the top dose activity, negative = inhibition, hits mostly inhibitors; AlphaScreen CBFb-His/RUNX1-biotin binding, biochemical; 230,000 tested, under 10 active; further: % of control where 0% means no effect
Target sequence (Q01196 whole entry, looked up): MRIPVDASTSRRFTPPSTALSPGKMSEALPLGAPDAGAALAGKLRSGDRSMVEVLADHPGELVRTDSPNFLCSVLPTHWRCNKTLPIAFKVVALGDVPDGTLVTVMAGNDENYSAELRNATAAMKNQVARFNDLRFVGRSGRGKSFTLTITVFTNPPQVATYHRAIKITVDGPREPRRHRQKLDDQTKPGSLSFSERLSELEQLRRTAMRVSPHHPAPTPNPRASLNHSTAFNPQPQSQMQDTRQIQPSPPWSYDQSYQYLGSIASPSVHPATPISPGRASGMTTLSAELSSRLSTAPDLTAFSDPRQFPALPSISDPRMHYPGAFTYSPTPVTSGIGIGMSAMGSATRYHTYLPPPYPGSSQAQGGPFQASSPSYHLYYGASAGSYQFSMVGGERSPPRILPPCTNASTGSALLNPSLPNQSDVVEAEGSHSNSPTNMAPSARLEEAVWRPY
Target sequence (Q13951 whole entry, looked up): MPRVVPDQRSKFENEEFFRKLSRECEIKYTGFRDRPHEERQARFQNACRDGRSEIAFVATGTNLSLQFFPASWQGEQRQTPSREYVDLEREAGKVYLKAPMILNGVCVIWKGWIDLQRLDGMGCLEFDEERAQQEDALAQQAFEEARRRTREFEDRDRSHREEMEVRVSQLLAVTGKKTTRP
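Interaction loss through any mechanism counts as activity. Pre-formed complex of His-CBF-beta and biotin-RUNX1 (30 nM apiece) is incubated with compound 15 min, then with 50 ng nickel and 50 ng streptavidin beads for 90 min before AlphaScreen detection.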
Epigenetic derep – epigenetic control regulation, reporter derepression; murine LDR cells, GFP reporter derepression, 30 h; Potency, µM (series often up to 53.9 µM), for the others: at the highest dose GFP activation, most hits filed as activators; 0.2% of 280,000 active; AID 1865; further: potency means the concentration at half of the fitted maximal effect; % of control where 0% means no effect; nearly all actives have a fitted effect of over 60% in size
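Reporter derepression read as number of fluorescent GFP-positive objects, 20-120 um in size, counted by laser-scanning cytometer. Mouse LDR line with an epigenetically silenced CMV-GFP locus; compound incubation 30 h, 37 C.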
TRHR ag – TRH receptor (human) agonism | TRHR cells, calcium flux fluo-8, FDSS agonist mode | activation, % at 2 µM | AID 493084 | 0.18% of 360,000 active; in the data active means activation above about 30%; further: 0% is about no effect
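Steps: seed TRHR cells overnight; add fluo-8 no-wash Ca dye, RT 30 min–1.5 h; record 10 s baseline; pin-transfer compounds; monitor fluorescence 1 cycle/s for the agonist window. Calcium increases flag candidate agonists.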
TRHR enhancer – allosteric enhancers of human TRH receptor; TRHR cells, fluo-8 calcium fluorescence, EC20 TRH enhancement; 0.66% of 360,000 active; enhancement, % at 2 µM; in the data active means enhancement above about 30%; further: 0% is about no effect
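TRHR-expressing cells loaded with fluo-8 calcium dye were read kinetically (ex 480/em 530) during compound addition, then stimulated with an EC20 of TRH (10 nM final). Enhancement of the Gq-mediated intracellular calcium response was scored.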
* = called active by the depositor; ? = inconclusive; / = no result shown. Sampled rows, rich in hits. Any-hit rate of the full collection: about 0.88%. Unless noted, the call rests on the fitted dose curve; in most records, active means well fitted curve in the direction sought with a large enough effect; inconclusive means small, poorly fitted or top-dose-only effect, or another doubt; inactive means no such curve, though single readings can be large; an effect the other way counts as inactive or inconclusive.

SMILES | MBNL1 CUG block | IL2 activator | CBFb RUNX1 block | Epigenetic derep | TRHR ag | TRHR enhancer
O=[S+]([O-])(c1ccc2c(c1)OCCO2)N1CCN([S+](=O)([O-])c2ccc(F)cc2Br)CC1 | / | / | / | / | 0 | -3
CCCCn1c(=O)nc2n(-c3ccc(F)cc3)c3ccccc3cc-2c1=O | / | / | / | -1% | 0 | -4
Cc1c(Cl)cccc1NC(=O)CSc1nc(=O)n(Cc2ccccn2)c2c1CCC2 | / | / | / | 6% | 0 | 1
CC(C)NS(=O)(=O)c1ccc(OCC(=O)Nc2cccc(F)c2)cc1 | -8% | 0 | 10% | -1% | -1 | 32*
CC(C)N1CN=C(Nc2nc3ccccc3o2)NC1 | / | 1 | 13% | -2% | 0 | 31*
COc1nc(N2CCCC2)nc(-n2nnc(C(C)=O)c2C)n1 | -10% | 1 | -5% | 0% | 0 | 1
O=S(=O)(c1ccc2c(c1)OCCO2)N1CCN(S(=O)(=O)c2c(F)ccc(O)c2F)CC1 | / | / | / | / | 0 | 4
Cc1ccc(C)c(Cn2c3ccccc3c3cnn(CC(=O)NC4CCCCCC4)c(=O)c32)c1 | / | / | / | 6% | 1 | -5
CCOCCCNC(=O)C1CCCN(Cc2nc(-c3ccc(CC)cc3)oc2C)C1 (stereo unspecified) | / | / | / | -1% | -1 | 32*
CCOc1ccc(-c2c(C#N)c(N)nc3sc(C(=O)c4ccccc4)c(N)c23)cc1 | 0% | 125* | 23% | 9% | 3 | -2
CCN(CC)c1ccc2cc(-c3nc(-c4ccccc4)no3)c(=O)oc2c1 | / | / | / | 14µM* | 55* | 4
CC(C)n1c(O)c(N=Nc2ccc(Cl)nn2)c2ccccc21 | 11% | 88* | -1% | ? | 1 | -10
O=c1c[n+]([O-])c2ccccc2n1OCc1ccccn1 | ? | 4 | 6% | ? | 0 | 2
COCCCn1c(=S)[nH]c2c(sc3ccccc32)c1=O | 37% | 0 | -21% | -1% | 0 | 32*
COc1ccc(NC(=O)CN(C)C(=O)c2ccccc2OC)cc1 | 1% | -3 | / | / | 1 | 35*
Nc1ccc2nc(-c3ccccc3)c(-c3ccccc3)nc2c1 | 17% | 5 | / | / | 32* | 19
CC(C)NC(=O)NC(=O)COC(=O)c1cc(S(=O)(=O)N2CCCCC2)ccc1N1CCOCC1 | -19% | -3 | / | / | -2 | -5
CCCn1c2ccccc2c2cnn(CC(=O)N3CCC(C(=O)OCC)CC3)c(=O)c21 | / | / | / | 0% | -1 | -12
Nc1cccc2c1C(=O)N(C(=O)/C=C/c1cccc(Br)c1)C2=O | / | -6 | 7% | -1% | -1 | 1
CCc1cc2cccc(C)c2nc1SCC(=O)Nc1cc(C)on1 | 4% | 1 | 7% | -3% | 0 | 40*
COC(=O)C1=C(C)N(C2CCCCC2)C(=O)/C1=C\c1cccs1 | -3% | 0 | -14% | 1% | 0 | 40*
CCn1c(/C=C/c2c[nH]c3ccccc23)nc2ccccc2c1=O | -23% | 2 | 4% | 4% | -2 | -3
COc1ccc(NC(=O)Cn2c(=O)n(-c3cccc(C)c3)c(=O)c3c2c2cc(C)ccc2n3C)cc1OC | / | / | / | ? | 0 | 1
O=C1c2cccc3c([N+](=O)[O-])ccc(c23)C(=O)N1c1ccc(Cl)cn1 | ? | -4 | 5% | 14µM* | 4 | -21
COc1ccc(CNC(=O)C2CCN(C(=O)c3ccc(-n4ccc5ccccc54)s3)CC2)cc1 | / | / | / | 0% | 0 | 7
COc1ccc(-c2nc3sc(CCNC(=O)c4cc(OC)c(OC)c(OC)c4)c(C)n3n2)cc1 | / | / | / | 0% | 0 | 11
CC(C)OCc1cc(CN2CCN(c3ccccc3)CC2)c(O)c2ncccc12 | / | / | / | 2µM* | -2 | -3
Cc1cc(C)c2nc(N(CCCN(C)C)C(=O)c3ccc4c(c3)CCCC4)sc2c1 | / | -1 | / | / | 3 | 33*
CN1CCN(c2nc3nonc3nc2N2CCN(C)CC2)CC1 | 26% | 0 | 0% | -2% | 0 | 32*
